The campaign covered roughly 290,000 compounds. About 490 (0.17%) were called active. Rule as the data show it: active = inhibition above about 37%; inactive = the rest. The full list was thinned out, with actives kept by preference.

A short description of this assay: DNA intercalator displacement agents – biochemical, FID fluorescence, artefact control for HCV NS3 helicase inhibitor project, primary screen (AID 1845).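 Also: 0% = vehicle and 100% = reference compound; higher means more ethidium bromide displaced from hairpin DNA.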 Conditions: DNA fluorescent intercalator displacement, at 7.9 µM, active compounds read high.
By inhibition is commonly meant the drop in the measured response relative to a control, in per cent. As for `O=C(c1cc(S(=O)(=O)N2CCOCC2)ccc1Cl)N1CCOCC1`, the inhibition is -0.42% (inactive).

For `COC(=O)c1c(NC(=O)C(=O)N2CCCCC2)sc2c1CC(C)(C)OC2`, the inhibition is -42.8% (inactive).

Regarding `Cc1cc(=O)oc2c3c(cc(OCC(=O)NCCC(=O)N[C@@H](C)C(=O)O)c12)OC(C)(C)CC3`, the inhibition was -35.5% (inactive).

On to `CN1C(=O)/C(=C/c2ccc(C(=O)NC3CCCC3)cc2)Oc2ccccc21`, for which the inhibition was 1.1% (inactive).

Take `O=C(Cc1ccc(Cl)cc1)NC1CCS(=O)(=O)C1` (centres undefined): the inhibition is -2.95% (inactive).

With `COc1ccc(-c2noc(C(C)NS(=O)(=O)c3ccc(NC(C)=O)cc3)n2)cc1` (centres undefined), the inhibition was -8% (inactive).

As to `COc1ccc(N2CCN(CCNC(=O)Nc3cc(Cl)ccc3Cl)CC2)cc1`, the inhibition is 21% (inactive).

As to `COc1ccc(CC(=O)N/N=C(\C)c2ccccn2)cc1`, the inhibition is -6.95% (inactive).

Consider `CCc1cc(=O)oc2c(C)c(OCC(=O)N3CC[C@@]4(O)CCCC[C@H]4C3)ccc12`, for which the inhibition is -29.5% (inactive).

As to `CC(C)c1cc(C(=O)N/N=C/C(Br)=C/c2ccccc2)n[nH]1`, the inhibition is -26.4% (inactive).

As to `Cc1cc(O)c(C(=O)/C=C/c2c(F)c(F)c(F)c(F)c2F)c(=O)o1`, the inhibition was -15.9% (inactive).

`CC(C)C[C@H](NC(=O)C1CCC(CNC(=O)[C@@H]2CCCN2C(=O)OC(C)(C)C)CC1)C(=O)O` (some centres undefined): the inhibition is -30.2% (inactive).

Consider `Cc1cc(OCC(=O)N2CCN(c3ncccn3)CC2)ccc1Cl`, for which the inhibition is -46.1% (inactive).

On to `Cc1c(Cl)cccc1NC(=O)NCCCN1CCCC1=O`, for which the inhibition was -5.46% (inactive).

On to `Cc1cc(C)c2c(Cn3ccnc3)cc(=O)oc2c1`, for which the inhibition was -1.43% (inactive).

For `Cc1cc(C)c2c(n1)nn1c(N3CCOCC3)cc(C)nc21`, the inhibition is -11.1% (inactive).

As for `CCCNC(=O)c1ccc(N2CCC3(CC2)CC(c2ccc(Cl)cc2)=NO3)c([N+](=O)[O-])c1`, the inhibition is -20% (inactive).

On to `CC(CN1CCCCC1)c1ccccc1` (centres undefined), for which the inhibition is 4.77% (inactive).

With `CC(C)C[C@H]1CN=C(Nc2ccccc2)N1CC1CCCCC1`, the inhibition was 3.71% (inactive).

Take `Cn1c(=O)c2ccccc2n(CC(=O)Nc2ccc3c(c2)OCCO3)c1=O`: the inhibition was -7.1% (inactive).

Regarding `COc1cccc(N(CC(=O)NC2CCCC2)C(=O)CCCC(=O)Nc2ccccn2)c1`, the inhibition is -30.3% (inactive).

`COc1ccc(-c2noc(CCCC(=O)NC3CCCC3)n2)cc1OC`: the inhibition is -34.4% (inactive).

For the molecule `CC(C)(C)c1ccc(/C=C/C(=O)NCCCn2ccnc2)cc1`, the inhibition was 4.7% (inactive).

In the case of `CCOC(=O)c1c(NC(=O)C2CCN(S(=O)(=O)c3ccc(Cl)cc3)CC2)sc2c1CCCC2`, the inhibition was 43.9% (active).

Consider `CCOc1ccc(C(O)Cn2c(=N)n(CCN3CCCCC3)c3ccccc32)cc1` (centres undefined), for which the inhibition was 40.9% (active).

Take `CCCCCC1CC(COc2ccccc2)OC1=O` (centres undefined): the inhibition was -26.6% (inactive).

`Cc1ccccc1C(=O)N1CCN(c2ccc(NC(=O)c3cccs3)cc2)CC1`: the inhibition was -49.5% (inactive).

With `CC1CC(C)CN(S(=O)(=O)c2cccc3nonc23)C1` (centres undefined), the inhibition was -7.76% (inactive).

For `Cn1ccc(=Nc2ccc(NC(=O)c3ccc(N=c4ccn(C)c5ccc([N+](=O)[O-])cc45)cc3)cc2)cc1`, the inhibition was 99% (active).

For `COC(=O)C1(C)NC(c2ccc(F)cc2)C2C(=O)N(c3ccccc3)C(=O)C21` (centres undefined), the inhibition was 0.11% (inactive).

Regarding `NS(=O)(=O)c1ccc2nc(NC(=O)CS(=O)(=O)c3ccc(F)cc3)sc2c1`, the inhibition is -3.98% (inactive).

For `CCc1ccc(C(CNc2nc(C(F)(F)F)nc3ccccc23)N(C)C)cc1` (centres undefined), the inhibition was 39.5% (active).

In the case of `Cc1ccc(C(C(=O)NCC2CCCO2)N(C(=O)c2snc(C(N)=O)c2N)c2ccc(C(C)C)cc2)o1` (centres undefined), the inhibition was -41% (inactive).

With `CN(C)c1cccc(C(=O)N2CCC(n3nccc3NC(=O)C3CCOC3)CC2)c1` (centres undefined), the inhibition was -16.7% (inactive).

For `CCOC(=O)c1c(NC(=S)NC(=O)c2ccco2)sc2c1CCCC2`, the inhibition was 0.98% (inactive).

Regarding `Cc1cccc(OCC(O)Cn2c(=N)n(CCN3CCOCC3)c3ccccc32)c1` (centres undefined), the inhibition was 18.2% (inactive).

In the case of `O=C(O)CC(c1ccccc1F)N1Cc2ccccc2C1=O` (centres undefined), the inhibition is -5.32% (inactive).

Take `Cc1cnc(C)c(N2CCN(C(=O)C3CCC(=O)N(CCc4cccc(F)c4)C3)CC2)n1` (centres undefined): the inhibition is -38.6% (inactive).

`CCN(CC(=O)NCc1cccs1)C(=O)c1cccc(S(=O)(=O)Nc2ccccc2OC)c1`: the inhibition was -11.7% (inactive).

Turning to `COc1ccc(N2CCN(S(=O)(=O)c3cc(Br)cnc3N)CC2)cc1`, the inhibition was -2.88% (inactive).

`CC1CC(C)CN(CCCNC(=O)Cn2ncc3c([nH]c4ccccc43)c2=O)C1` (centres undefined): the inhibition is 5.73% (inactive).

`COc1ccc(CNC(=O)C(c2ccc(O)cc2)N(Cc2ccco2)C(=O)c2snc(C(N)=O)c2N)cc1` (centres undefined): the inhibition was -26.1% (inactive).

With `CN(C)CCCn1c(SCc2ccc(Cl)cc2)nnc1-c1ccncc1`, the inhibition was 3.61% (inactive).

As to `CC(C)C[C@@H](COc1ccccc1)N1CCN(CC(C)C)CCC1=O`, the inhibition is -13.2% (inactive).

For `CS(=O)(=O)N(CC(=O)N/N=C/c1ccccn1)c1ccc(Oc2ccccc2)cc1`, the inhibition is -33.5% (inactive).

`COc1ccccc1NC(=O)CCC(=O)OC(C)C(=O)c1ccccc1` (centres undefined): the inhibition is -17.2% (inactive).

`O=C(CCN1CCc2ccccc2C(O)(c2ccccc2)C1)c1ccc2c(c1)OCCO2` (centres undefined): the inhibition is 13.1% (inactive).

As to `CC(NC(=O)CNC(=O)Cc1cccc2ccccc12)c1ccc(S(N)(=O)=O)cc1` (centres undefined), the inhibition was -27.1% (inactive).

With `O=C(CCN1CCCO1)N1CCCC(N2CCN(c3cccc(C(F)(F)F)c3)CC2)C1` (centres undefined), the inhibition was -34.6% (inactive).

On to `COc1ccc(S(=O)(=O)NNC(=O)Nc2ccc(C)cc2)c(OC)c1`, for which the inhibition was -10.4% (inactive).

On to `CCCc1cc(=O)oc2c(C)c(OCC(=O)Nc3ccccn3)ccc12`, for which the inhibition is -23.4% (inactive).

On to `CCCNC(=O)c1cnc(-c2ccccc2)nc1-c1ccccc1`, for which the inhibition was -20.5% (inactive).

Consider `O=C(/C=C/c1ccco1)NC(=S)Nc1ccccc1Br`, for which the inhibition is -8.41% (inactive).

As to `CCC1CCCCN1CCCNC(=O)Cn1nc(-c2ccccc2)ccc1=O` (centres undefined), the inhibition is 0.11% (inactive).

Consider `CC(=N\NC(=O)c1cc(Br)ccc1O)/C(=N/O)C(=O)Nc1ccccc1`, for which the inhibition was -11.2% (inactive).

For the molecule `O=C(Nc1ccc(C(=O)N2CCCCC2)cc1)c1cccc([N+](=O)[O-])c1`, the inhibition is -20.2% (inactive).

For the molecule `O=C(NCCN1CCN(C(=O)c2cccc([N+](=O)[O-])c2)CC1)C(=O)NCc1ccc(Cl)cc1`, the inhibition is -23.5% (inactive).

In the case of `N#C/C(=C\c1ccc(-c2cccc([N+](=O)[O-])c2)o1)C(=O)NCCN1CCOCC1`, the inhibition is 6.61% (inactive).

In the case of `CCN(CC)CCNC(=O)c1sc2ncn(CC(=O)Nc3ccc(C)c(Cl)c3)c(=O)c2c1C`, the inhibition is 37% (active).
